Our source for the growth values is PubChem BioAssay (NCI).

Among the test systems are NCI-H23 lung; NCI-H322M lung; HOP-62 NSCLC; NCI-H460 lung; HOP-92 NSCLC; NCI-H522 lung; A549/ATCC NSCLC; 786-0 renal; COLO 205 colon.
What all share (assay): NCI-60 one-dose screen, 48 h (100 = growth as untreated, 0 = no growth, -100 = all killed)
Holding throughout (conditions): 10 µM unless noted

This is part of a sample that, as a whole, favours compounds with a hit. Of some 83,000 tested, about 20% had one in any assay.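 Growth was measured after 48 h exposure to one concentration of compound in 96-well plates. Values under 10 count as active.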 Unmarked numbers belong to inactive results. Activity calls are given as the source filed them.

Regarding `COc1ccc(OC)c(-c2cc(-c3ccc(Cl)cc3)c3c(N)c(C(=O)c4ccc(Cl)cc4)sc3n2)c1`, the growth in the assay with NCI-H23 lung was 91.4%; in the assay on NCI-H322M lung it was 93.6%; with HOP-62 NSCLC, 81.3%; in the assay with NCI-H460 lung, 105%; with HOP-92 NSCLC, 90.9%; in the assay with NCI-H522 lung, 86.1%. The growth is 97.3% in the assay on A549/ATCC NSCLC, 97.3% in the assay on 786-0 renal and 110% in the assay with COLO 205 colon.

On to `COc1ccc(/C=C2\Oc3cc(OCCCN4CCCCC4)ccc3C2=O)cc1OC`, for which the growth in the assay with NCI-H23 lung is 92.1%; in the assay with NCI-H322M lung, 92.1%; in the assay with NCI-H460 lung, 89%; with HOP-92 NSCLC, 65.9%; in the assay on NCI-H522 lung, 99.1%; in the assay with A549/ATCC NSCLC, 93.6%. For the same molecule, the growth is 88.7% in the assay with 786-0 renal and 98.3% in the assay on COLO 205 colon.

As for `O=C(CCN1CCCC1)Nc1ccc2c(NCc3ccccc3)c3ccccc3nc2c1`, the growth is -29.8% (active) in the assay on NCI-H23 lung; -0.926% (active) in the assay with NCI-H322M lung; -3.52% (active) in the assay with HOP-62 NSCLC; -34.4% (active) in the assay with NCI-H460 lung; -9.2% (active) in the assay on HOP-92 NSCLC; -28.2% (active) in the assay on NCI-H522 lung. Besides, the growth in the assay on A549/ATCC NSCLC was -19.7% (active); in the assay on 786-0 renal, 5.35% (active); in the assay on COLO 205 colon, -41.6% (active).

For `CCOC(=O)c1cc(C(=O)c2cc(OC)cc(OC)c2)n2ccc3ccccc3c12`, the growth with NCI-H23 lung is 81.5%; in the assay on NCI-H322M lung, 91.1%; in the assay with HOP-62 NSCLC it was 70.7%; with NCI-H460 lung it was 101%; in the assay on HOP-92 NSCLC, 111%; in the assay on NCI-H522 lung, 83.3%. The growth was 77.9% in the assay on A549/ATCC NSCLC and 115% in the assay on COLO 205 colon.

Regarding `COc1ccc(C(=O)C2C(C#N)C(C#N)C3c4ccccc4C=CN23)cc1` (stereo unspecified), the growth was 83.3% with NCI-H23 lung; 89% with NCI-H322M lung; 97.7% with NCI-H460 lung; 85.9% with HOP-92 NSCLC; 71.9% with NCI-H522 lung; 87.2% in the assay with A549/ATCC NSCLC. The growth with COLO 205 colon is 107%.
